Binding signal data for 54 sequences are collected here from article PMC10726135, “HNF4α isoforms regulate the circadian balance between carbohydrate and lipid metabolism in the liver”.

The full ranking holds about 18,000 sequences; the median of “log2 normalized intensity” is about 0.39, and the highest 2% start at about 6.6. The full list was thinned out, with the highest values kept by preference.

This test deals with T1, HNF4alpha2 (COS-7 nuclear extract) (Homo sapiens, UniProt P41235 1-474).
T1 sequence: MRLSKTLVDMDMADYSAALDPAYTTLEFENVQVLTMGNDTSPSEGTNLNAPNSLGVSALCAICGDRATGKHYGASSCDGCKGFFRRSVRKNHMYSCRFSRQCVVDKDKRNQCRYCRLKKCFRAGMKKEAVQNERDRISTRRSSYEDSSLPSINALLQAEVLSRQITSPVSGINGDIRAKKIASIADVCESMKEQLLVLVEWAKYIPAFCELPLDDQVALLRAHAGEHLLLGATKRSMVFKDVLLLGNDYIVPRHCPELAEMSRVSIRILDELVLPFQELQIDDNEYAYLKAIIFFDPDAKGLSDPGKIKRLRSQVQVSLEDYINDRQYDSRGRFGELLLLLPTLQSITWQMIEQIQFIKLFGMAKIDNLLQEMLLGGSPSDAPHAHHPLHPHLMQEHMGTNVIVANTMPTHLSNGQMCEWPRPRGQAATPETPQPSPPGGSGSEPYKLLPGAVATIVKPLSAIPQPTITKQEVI
As to the kind of experiment: protein-binding microarray; COS-7 nuclear extract on double-stranded Agilent 4x180k PBM; binding buffer, salt, pH and temperature not given in the material; high values mean tight binding. Particulars: chain copies: 2; label: 3' end of strand 1 on the slide; dsDNA, one strand shown. The procedure, abridged: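 Nuclear extracts from COS-7 cells expressing a transiently transfected human HNF4α isoform were put on a custom Agilent SurePrint G3 4x180k array carrying ~44,000 double-stranded ~60-nt test sequences in quadruplicate. Imaging used an Agilent G2565CA scanner at 2-µm resolution. Binding signal is the background-corrected, normalized gProcessedSignal from Agilent software.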
For “GTCCGGCAGAGCTATGGAATTTTGGCCTTTGCCTAGGGAGATTAGAGTATCGGTCGA”, the binding signal is 3.22 log2 normalized intensity.
Turning to “ACCTTGTGCAGTATCCCAGGGACTTACTCAGCCTAGGGAGATTAGAGTATCGGTCGA”, the binding signal worked out at -0.811 log2 normalized intensity.
For the sequence “TCTGTTTGATTCCATGCTGATAATGGAATTGCCTAGGGAGATTAGAGTATCGGTCGA”, the binding signal amounted to 0.756 log2 normalized intensity.
Then “CTAGGAAACTGACCTTTGCTCATGACTATTGCCTAGGGAGATTAGAGTATCGGTCGA”, with 5.53 log2 normalized intensity; and “TTGCCCCTTTGACCCTCGGGCCTCCCTAGAGCCTAGGGAGATTAGAGTATCGGTCGA”, with 3.97 log2 normalized intensity; and “TATGTGATCAGATGTGGACAATCATTGTGCGCCTAGGGAGATTAGAGTATCGGTCGA”, with 1.53 log2 normalized intensity.
On to “TAATCAGAGCAGGAATTCTGATCTTTGACCGCCTAGGGAGATTAGAGTATCGGTCGA”, for which the binding signal came out at 7.18 log2 normalized intensity.
As for “CCTTTTATTTTCTTATCTGCCTAGGCATTTGCCTAGGGAGATTAGAGTATCGGTCGA”, the figure is 1.33 log2 normalized intensity; as for “TGGGCTCCTGCCTTGGAGAAGTGAACTTTGGCCTAGGGAGATTAGAGTATCGGTCGA”, 4.34 log2 normalized intensity.
On to “CCAAAGTCCAAAGTCCAGTCTTATCTGAGAGCCTAGGGAGATTAGAGTATCGGTCGA”, for which the binding signal was found to be 7.12 log2 normalized intensity.
As for “CACCCAGAACTTTGACCGTTTGATTATTTGGCCTAGGGAGATTAGAGTATCGGTCGA”, the figure is 2.56 log2 normalized intensity; as for “ATGTGGTCCTAAGACTAACCTTTGACCATCGCCTAGGGAGATTAGAGTATCGGTCGA”, 7.45 log2 normalized intensity; as for “TGCCTCCTTCAAGGATTAGCAGATAAATCTGCCTAGGGAGATTAGAGTATCGGTCGA”, -0.904 log2 normalized intensity.
Turning to “GAATCAATGCCTGATTCCAAAGTCCACTTTGCCTAGGGAGATTAGAGTATCGGTCGA”, the binding signal worked out at 6.91 log2 normalized intensity.
Take “TATCTTGTGACCTTTGACTCATTATCCCCCGCCTAGGGAGATTAGAGTATCGGTCGA”: the binding signal is 6.24 log2 normalized intensity.
As for “TTCCCTTGGAATGCCAGATGACCTTTGCCCGCCTAGGGAGATTAGAGTATCGGTCGA”, the figure is 9.88 log2 normalized intensity; as for “ATTACATATTAACCTTTGCCCCAGCTGTCAGCCTAGGGAGATTAGAGTATCGGTCGA”, 5.74 log2 normalized intensity; as for “AGGCCCTCGGCATCATGCCCTTTGGCCCCCGCCTAGGGAGATTAGAGTATCGGTCGA”, 7.28 log2 normalized intensity.
Regarding “TGTGAGTCCAGTTGAATGATGGCGAGTGTGGCCTAGGGAGATTAGAGTATCGGTCGA”, the binding signal stood at 1.62 log2 normalized intensity.
With “CTTTGGCCAAGGGCAGTGTTTGCCCAGCTTGCCTAGGGAGATTAGAGTATCGGTCGA”, the binding signal came out at 0.106 log2 normalized intensity.
As for “ACTTTGACCTTGGCACTGAAGAATGTCTAAGCCTAGGGAGATTAGAGTATCGGTCGA”, the figure is 1.8 log2 normalized intensity; as for “TTTGGAATTCCCTGCAAGGACAAAGGTCATGCCTAGGGAGATTAGAGTATCGGTCGA”, 6.87 log2 normalized intensity.
On to “AGGGCAAAGGTCACCAGCTAAGCTGTTACTGCCTAGGGAGATTAGAGTATCGGTCGA”, for which the binding signal was found to be 5.12 log2 normalized intensity.
As for “CAGGACTGCGTAACTTACAGTGCACTTTGAGCCTAGGGAGATTAGAGTATCGGTCGA”, the figure is 4.9 log2 normalized intensity; as for “ATTGTGATTCCTGTGATACCTTCTTTGCCTGCCTAGGGAGATTAGAGTATCGGTCGA”, 1.13 log2 normalized intensity.
On to “GCAGTGAGGGTGGGTTCAAAGGTCAGAAAAGCCTAGGGAGATTAGAGTATCGGTCGA”, for which the binding signal is 7.95 log2 normalized intensity.
In the case of “CTTGTAAGCCACAGTACAAAGGTGAGCTTTGCCTAGGGAGATTAGAGTATCGGTCGA”, the binding signal came out at 3.57 log2 normalized intensity.
Then “CTTAAAGGCCTGTGTCGATGTTAACGCTAAGCCTAGGGAGATTAGAGTATCGGTCGA”, with -0.828 log2 normalized intensity; and “CCGGTTTGTTCCATGCCACAGAATCGCCCCGCCTAGGGAGATTAGAGTATCGGTCGA”, with 2.6 log2 normalized intensity.
Then “AGGCTGTCAGAGTGCTGCATGCAAAAAGGCGCCTAGGGAGATTAGAGTATCGGTCGA”, with -0.743 log2 normalized intensity.
In the case of “TGTTACTTATAAATAATCTCAACCATACAAGCCTAGGGAGATTAGAGTATCGGTCGA”, the binding signal is -0.991 log2 normalized intensity.
As for “TAAGACTAACCTTTGACCATCCACGGATGCGCCTAGGGAGATTAGAGTATCGGTCGA”, the figure is 4.62 log2 normalized intensity; as for “CGAACCTGTCTCCAGAGGACTTGCGGTGTTGCCTAGGGAGATTAGAGTATCGGTCGA”, 0.482 log2 normalized intensity; as for “AAGCAATGGCTACCAAGGAGTGGACTGTTCGCCTAGGGAGATTAGAGTATCGGTCGA”, 1.7 log2 normalized intensity.
Then “GTTTACTCATGTGGTCCTAAGACTGACCTTGCCTAGGGAGATTAGAGTATCGGTCGA”, with 3.77 log2 normalized intensity; and “CAAAGTTCAAGGTCCAGCCTACCCACCCACGCCTAGGGAGATTAGAGTATCGGTCGA”, with 4.66 log2 normalized intensity; and “AAGGTGTATGTGGACTTTCAACTGCAGGGGGCCTAGGGAGATTAGAGTATCGGTCGA”, with 3.47 log2 normalized intensity.
As for “GGGCCCAGGGTTCTCTGTGACCTTTGGAAGGCCTAGGGAGATTAGAGTATCGGTCGA”, the figure is 8.2 log2 normalized intensity; as for “GACTTTGGTTGGATTTCTTGGCTTCTCTTGGCCTAGGGAGATTAGAGTATCGGTCGA”, 1.04 log2 normalized intensity; as for “CCAAACAGAACAAAGTCCAGTAAGGACAGTGCCTAGGGAGATTAGAGTATCGGTCGA”, 2.51 log2 normalized intensity.
With “TTCATCCCCACCCCCACTGCCTGACCCCAAGCCTAGGGAGATTAGAGTATCGGTCGA”, the binding signal amounted to 7.59 log2 normalized intensity.
Take “TTTCCCTGGTCGACCTCCCCGTCACCCTCCGCCTAGGGAGATTAGAGTATCGGTCGA”: the binding signal turned out to be 4.15 log2 normalized intensity.
As for “CCTTGACACATCTGATTAGAGGCTCAGGTAGCCTAGGGAGATTAGAGTATCGGTCGA”, the figure is -0.794 log2 normalized intensity; as for “CCCTTTGCACATGCCCCTCCCAGGGACACAGCCTAGGGAGATTAGAGTATCGGTCGA”, 3.12 log2 normalized intensity.
Then “TGGGTGGGGGAAGTGTGGTCAAGGGTCAGTGCCTAGGGAGATTAGAGTATCGGTCGA”, with 4 log2 normalized intensity; and “TGCAGCAAAACTTTAGGACTTTGAACCTTGGCCTAGGGAGATTAGAGTATCGGTCGA”, with 8.63 log2 normalized intensity.
As for “GAGGTGTCAGCCACCCCTCCTCCTGGGGGCGCCTAGGGAGATTAGAGTATCGGTCGA”, the figure is 2.64 log2 normalized intensity; as for “AAAAGGATGCTAGGTTTGTGAGTCCAAAGGGCCTAGGGAGATTAGAGTATCGGTCGA”, 4.16 log2 normalized intensity; as for “GGGTTTGTTTTTTGCCCTTTGTACCCACACGCCTAGGGAGATTAGAGTATCGGTCGA”, 7.67 log2 normalized intensity.
Take “AACCCTTGCACTGCTGGTTTTTGTCAAAGAGCCTAGGGAGATTAGAGTATCGGTCGA”: the binding signal turned out to be 0.709 log2 normalized intensity.
Then “ACACAAACTATGACCTTTGAAACTTACATTGCCTAGGGAGATTAGAGTATCGGTCGA”, with 5.64 log2 normalized intensity.
“TGACAAGCAAACACAAACTATGACCTTTGAGCCTAGGGAGATTAGAGTATCGGTCGA”: the binding signal is 8.49 log2 normalized intensity.
As for “AATTTTTTTTTCTTATCTCACTGGATGTGTGCCTAGGGAGATTAGAGTATCGGTCGA”, the binding signal worked out at 2.22 log2 normalized intensity.
Then “TCGGAATGTCTGGGCAAAGGGGAGGTTATCGCCTAGGGAGATTAGAGTATCGGTCGA”, with 0.29 log2 normalized intensity.
